Measured values as given in PubChem BioAssay AID1469 (National Center for Advancing Translational Sciences (NCATS), 2008).
Screen size: about 280,000 compounds; about 180 (0.064%) were called active. The list comes from a sample in which actives are over-represented; it also holds similar structures and randomly drawn compounds. Unmarked numbers belong to inactive results. The call rests on the fitted dose curve; in most records, active means well fitted inhibition curve with a large enough effect; inconclusive means small, poorly fitted or top-dose-only effect, or effect the other way; inactive means flat fitted curve, though single readings scatter.

The compounds below were run against Thyroid hormone receptor beta (Homo sapiens) (UniProt P10828) (assay: qHTS for Inhibitors of the Interaction of Thyroid Hormone Receptor and Steroid Receptor Coregulator 2). Settings: TRbeta-SRC2 peptide binding, fluorescence polarization, receptor liganded with 1 µM T3; series mostly up to 106 µM; activity change, negative = inhibition: at the top concentration.
Sequence of Thyroid hormone receptor beta (Homo sapiens) (P10828 whole entry, looked up, the tested form may be a part): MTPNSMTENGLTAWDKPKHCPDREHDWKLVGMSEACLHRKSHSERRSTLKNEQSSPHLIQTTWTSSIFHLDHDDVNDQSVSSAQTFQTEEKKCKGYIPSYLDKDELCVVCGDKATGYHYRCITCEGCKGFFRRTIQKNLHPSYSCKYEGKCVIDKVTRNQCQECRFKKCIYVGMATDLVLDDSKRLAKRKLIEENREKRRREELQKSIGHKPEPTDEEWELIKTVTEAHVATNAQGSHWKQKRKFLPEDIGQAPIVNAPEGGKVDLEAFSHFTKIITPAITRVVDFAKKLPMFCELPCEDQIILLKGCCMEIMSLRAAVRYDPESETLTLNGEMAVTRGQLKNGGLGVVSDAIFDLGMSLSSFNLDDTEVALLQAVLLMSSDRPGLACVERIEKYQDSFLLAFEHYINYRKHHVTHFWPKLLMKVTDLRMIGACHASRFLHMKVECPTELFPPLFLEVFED
In short: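 Polarization signal, normalized between peptide-alone and full complex controls, measured compound effects on T3-liganded human TRb LBD (0.6 uM) binding 20 nM Texas Red SRC2 peptide after 5 hr.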
Further: nearly all actives have a fitted effect of over 50% in size.
Potency means the concentration at half of the fitted maximal effect.
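Wherever activity change, negative = inhibition is given: plate controls were bound peptide for no effect and peptide without receptor for full effect.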

| Structure (SMILES) | activity change, negative = inhibition | Potency |
| --- | --- | --- |
| COc1ccc(CC(=O)Nc2nnc3n2CCS3)cc1OC | 5.54% |  |
| Cc1nc2ccn(Cc3cccs3)c(=O)c2cc1C(=O)NCc1ccc(Cl)cc1 | -1.99% |  |
| Cc1ccc(NC2=C(c3ccc(C(F)(F)F)cc3)C(=O)c3ccccc32)cc1F | 10.8% |  |
| Cc1ccc(CNC(=O)c2c(O)nc3c(C)cccn3c2=O)cc1 | -2.5% |  |
| COC(=O)c1sc(=S)n(-c2ccc(Cl)cc2)c1C | -4.22% |  |
| CCOc1ccc(C2C(=O)N(C3CCCCC3)CC(=O)N2CCC2=CCCCC2)cc1OC (stereo not given) | -5.28% |  |
| Cc1ccc(C2c3[nH]c4ccccc4c3CCN2C(=O)c2cccc(C)c2)cc1 (stereo not given) | 7.69% |  |
| CC1(C)C(=O)N(Br)C(=O)N1Br | -5.8% [at 201 µM] |  |
| CCCn1c(NCc2ccc(N(CC)CC)cc2)nc2ccccc21 | 5.29% |  |
| COc1ccccc1N1CCN(CCCNC(=O)c2cnn(-c3ccccc3Cl)c2C2CCN(C(=O)OC(C)(C)C)CC2)CC1 | 5.02% |  |
| Cc1cccc(N2CCN(C(=O)c3cc4c(=O)oc5ccccc5c4s3)CC2C)c1 (stereo not given) | -3.7% |  |
| Cc1cc(C)cc(NC(=O)c2cnc3sc(N4CCCC4)nn3c2=O)c1 | 4.33% |  |
| CC(=O)Nc1ccc2nc(SCCOc3cc(C)cc(C)c3)sc2c1 | -2.28% |  |
| COc1cccc(N2CCN(S(=O)(=O)c3cc(Br)cc4c3N(C(=O)C3CC3)CC4)CC2)c1 | -4.31% |  |
| Cc1ccc(NC(=O)c2oc3ccc(S(=O)(=O)N4CCCCC4)cc3c2C)cc1Cl | -6.34% |  |
| CCOC(=O)c1c(C)oc2nc(C)nc(N(CC(C)C)CC(C)C)c12 | -1.94% |  |
| CCN(CC)CCNc1ncnc2c1cnn2-c1cc(Cl)ccc1C | 8.58% |  |
| COc1cc(OC)c(NC(=O)N2CC3CCCN3c3ccccc32)cc1Cl (stereo not given) | 7.62% |  |
| CN1CCN(c2oc(-c3ccc(COc4ccc(Cl)cc4)o3)nc2C#N)CC1 | -3.91% |  |
| Cc1cc(C)c(NC(=O)CN2C(=O)c3cccnc3Oc3ccc(Cl)cc32)c(C)c1 | 0.211% |  |
| Cc1ccc(OCCSc2nc(-c3cccs3)nc3cc(=O)[nH]n23)cc1Cl | -6% |  |
| COc1cccc(Cn2c(SCc3ccc(C(=O)N4CCC(C)CC4)cc3)nc3ccncc32)c1 | 3.21% |  |
| Cc1ccc(Nc2nnc(-c3ccc(C)c(S(=O)(=O)N4CCCCC4)c3)c3ccccc23)cc1 | -3.05% |  |
| O=C(CCOc1ccccc1)N(Cc1cccnc1)c1nc2ccc(Cl)cc2s1 | -8.93% |  |
| COc1ccc2c(c1)Cc1sc(NC(=O)c3ccccc3Br)nc1-2 | 1.79% |  |
| CCCS(=O)(=O)c1c(Nc2ccccc2C)sc(C(=O)c2ccccc2)c1N | -0.894% |  |
| CCc1cccc(NC(=O)CN(C)S(=O)(=O)c2ccc3[nH]c4c(c3c2)CCCC4)c1 | -2.3% |  |

| Structure (SMILES) | activity change, negative = inhibition | Potency |
| --- | --- | --- |
| CCOc1ccccc1N(CC)C(=O)c1cc2ccc3cccnc3c2[nH]1 | -10.7% |  |
| Cc1ccc(CCNC(=O)c2ccc3c(c2)N(Cc2cc(C)ccc2C)C(=O)c2ccccc2S3=O)cc1 (stereo not given) | 0.82% |  |
| CCc1ccccc1NC(=O)Cc1ccc(NC(=O)N2CCCCc3ccccc32)cc1 | -8.69% |  |
| CC(C)c1ccc(NC(=O)c2ccc(Cn3nc(N4CCN(c5ccccc5)CC4)ccc3=O)o2)cc1 | 0.615% |  |
| Cc1ccc(S(=O)(=O)c2nc(-c3cccs3)oc2N2CCCCC2)cc1 | -2.62% |  |
| CC1Cc2cc(S(=O)(=O)CCC(=O)NCc3ccc(Cl)cc3)ccc2N1C(=O)C1CC1 (stereo not given) | 0.303% |  |
| COc1cccc(-c2cc(C(=O)Nc3ccc(C)cc3)[nH]n2)c1 | -2.44% |  |
| C[Si](C)(C)N[Si](C)(C)C | 2.92% [at 201 µM] |  |
| CCN(CC)c1cc(NC2CCCCC2)c2c3c(onc13)-c1ccccc1C2=O | -2.27% |  |
| CCN(CC)c1ccc(NC(=O)CN2C(=O)c3cccnc3Oc3ccc(Cl)cc32)c(C)c1 | 0.578% |  |
| Cc1ccc(OCC(=O)Nc2ccc(Cl)c(-c3nc4ccccc4[nH]3)c2)cc1C | 11.7% |  |
| CCOC(=O)c1ccc(NC(=O)c2c(NCc3cccs3)sc3c2CCCC3)cc1 | 2.18% |  |
| CCOc1cccc2sc(N3CCN(C(=O)C4CC4)CC3)nc12 | -14.1% |  |
| COc1ccc(C2Sc3ccccc3NC3=C2C(=O)c2ccccc23)c(OC)c1OC (stereo not given) | 0.429% |  |
| O=C(NCc1ccc(F)cc1)c1ccc2nc(N3CCCCC3)sc2c1 | 3.71% |  |
| Cc1cc(C)cc(NC(=O)CSc2oc(-c3ccccc3)nc2S(=O)(=O)c2ccc(Cl)cc2)c1 | 3.51% |  |
| COc1ccc(Cl)cc1-n1c(CCC(=O)O)ccc1-c1ccc(C)cc1 | -2.76% |  |
| CC(=O)Nc1ccc(NC(=O)c2cc3sccc3n2Cc2ccc(F)cc2)cc1 | -11.5% [at 53 µM] |  |
| CCOC(=O)N1CCc2c(sc(NCc3cccc(F)c3)c2C(=O)Nc2ccccc2OCC)C1 | -2.15% |  |
| COc1cc(NC(=O)c2noc3c2CSc2ccccc2-3)cc(OC)c1OC | 3.67% |  |
| COc1ccc(Nc2ncc(C(=O)Nc3cc(C)ccc3OC)c3ccccc23)cc1 | 3.62% |  |
| O=C(Nc1cccc(-c2nc3ccccc3o2)c1)c1cccc(Br)c1 | 5.75% |  |
| CCCn1c2ccccc2c2cnn(CC(=O)NCC3CCN(Cc4ccc(C)cc4)CC3)c(=O)c21 | 0.484% |  |
| CC1CCCCC1NC(=O)/C(C#N)=C/C=C/c1ccccc1[N+](=O)[O-] (stereo not given) |  | 39.8 µM (active) |
| OCCC(F)(F)C(F)(F)C(F)(F)C(F)(F)C(F)(F)C(F)(F)C(F)(F)C(F)(F)F | 1.78% [at 201 µM] |  |
| COc1ccc(N=C(C)c2sc3ccccc3c2O)cc1 | 1.68% |  |
| O=c1cc(CSc2ncn[nH]2)[nH]c2ccc(F)cc12 | -0.923% |  |

| Structure (SMILES) | activity change, negative = inhibition | Potency |
| --- | --- | --- |
| CC1CCN(S(=O)(=O)c2ccc3c(ccn3CCC(=O)NCc3ccc(N(C)C)cc3)c2)CC1 | 5.16% |  |
| CCOc1cccc(CC(=O)N2CCc3c([nH]c4ccccc34)C2c2ccc(OC)cc2)c1OCC (stereo not given) | -4.13% |  |
| Cc1nc2nc(NCc3cccc(Br)c3)[nH]n2c(=O)c1Cc1ccccc1 | -7.16% |  |
| Cc1ccccc1OCc1ccc(-c2nc(C#N)c(N3CCCCC3)o2)o1 | 0.495% |  |
| CSc1ccc(CCNC(=O)c2cc(C)nc3c2c(C)nn3-c2cccc(F)c2)cc1 | 6.29% |  |
| O=C(N/N=C/c1c(Cl)[nH]c2ccccc12)c1sc2ccccc2c1Cl | 0.527% |  |
| COc1ccc(OCCCn2c(C)nc3cc(C)c(C)cc32)cc1 | -2.57% |  |
| O=C(Nc1cc(Cl)cc(Cl)c1)c1ccc2c(c1)N(Cc1cccc(Cl)c1)C(=O)c1ccccc1S2=O (stereo not given) | -0.837% |  |
| CCOc1cc(-c2nnc(SCC(=O)NC3CCCCC3)nc2-c2ccc(OC)c(OCC)c2)ccc1OC | 1.75% |  |
| COc1ccc(C2=NC(c3ccncc3)=Nc3ccc(Br)cc3N2)cc1 | -4.88% |  |
| CCN(CC)c1ccc(NS(=O)(=O)c2cc(-c3cc(C)no3)ccc2C)c(C)c1 | 7.58% |  |
| COc1ccccc1-c1noc(CSc2nnc(-c3ccccc3)n2-c2ccc(C)c(C)c2)n1 | 10.2% |  |
| COc1cccc(NC(=O)CSc2cc(=O)n(C)c3ccc(Cl)cc23)c1 | -5.98% |  |
| CCOC(=O)c1ccc(N2C(=O)c3n[nH]c(-c4ccco4)c3C2c2ccc(O)cc2)cc1 (stereo not given) | -1.97% |  |
| COc1ccc(C)cc1NC(=O)C(=O)NCCc1sc(-c2cccc(C)c2)nc1C | 2.44% |  |
| Cc1ccc(O)c(NC(=O)CCS(=O)(=O)c2nc(-c3ccc4c(c3)OCO4)cc(C(F)(F)F)n2)c1 | 0.6% |  |
| CCOCCCNC(=O)c1c(NC(=O)Cc2coc3ccc(C)cc23)sc2c1CCC2 | -6.01% [at 53 µM] |  |
| CCOc1cccc2c1N[C@@H](c1ccc(C(=O)O)cc1)[C@H]1CC=C[C@@H]21 | 14.7% |  |
| CCOc1cc(C2C(C(=O)OC)=C(C)NC3=C2C(=O)c2ccccc23)ccc1O (stereo not given) | 11% |  |
| Cc1cccc(CC(=O)Nc2cccc(-c3cn4cccnc4n3)c2)c1 | -4.22% |  |
| O=C(/C=C/Nc1ccccc1OC(F)(F)F)C(F)(F)F | 5.17% |  |
| Cc1cc(C)cc(Nc2ncnc3onc(-c4ccc(F)cc4)c23)c1 | 3.63% |  |
| COc1ccc(N2CCN(C(=O)C3CCCN(C(=O)c4cc5sccc5n4C)C3)CC2)cc1 (stereo not given) | -10.4% |  |
| CC(C)c1ccc(OCC(=O)N(Cc2ccc(N(C)C)cc2)C2CCS(=O)(=O)C2)cc1 (stereo not given) | 1.18% |  |
| Cc1cccc(N2CCN(C3=C(c4ccccc4)C(=O)c4ccccc43)CC2)c1C | -3.14% |  |
| CCOc1ccccc1NC(=O)Cn1c2ncccc2c(=O)n1-c1ccc(C)c(C)c1 | -4.71% |  |
